This is an account of results in PubChem BioAssay AID1240 (Sanford-Burnham Center for Chemical Genomics, 2008).

Screen size: about 50,000 compounds; about 800 (1.6%) showed an effect of 50% or more. The list comes from a sample in which strong results are over-represented; it also holds similar structures and randomly drawn compounds.

The test deals with Bcl-2-like protein 10 (Homo sapiens) (UniProt Q9HD36). The test can be described thus: TR3 peptide-Bcl-B binding displacers, biochemical primary FP assay, phenotype converters (AID 1240).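 Further: 0% = Bcl-B with tracer peptide and DMSO and 100% = tracer peptide lacking Bcl-B.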 Conditions: GST-Bcl-B / FITC-TR3 peptide fluorescence polarization; stronger effect = higher value; compound at 3.75 mg/L.
Bcl-2-like protein 10 (Homo sapiens), sequence (Q9HD36 whole entry, looked up): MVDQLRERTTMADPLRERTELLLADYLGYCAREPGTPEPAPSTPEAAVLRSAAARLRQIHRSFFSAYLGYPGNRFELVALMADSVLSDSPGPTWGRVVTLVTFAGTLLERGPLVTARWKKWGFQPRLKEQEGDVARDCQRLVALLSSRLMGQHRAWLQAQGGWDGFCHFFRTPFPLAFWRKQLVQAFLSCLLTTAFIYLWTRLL
`Cc1c(NC(=O)CCCN2C(=O)/C(=C/c3ccccc3)SC2=S)c(=O)n(-c2ccccc2)n1C`: the displacement was 1.5%.

As for `COC(=O)C1=C(C)N(c2ccc(C)cc2)/C(=C\c2ccc(OCC(=O)Nc3ccccc3Cl)cc2)C1=O`, the displacement is 7.6%.

As for `Cc1ccsc1/C=C1/SC(N2CCCC2)=NC1=O`, the displacement came to 1.4%.

For the molecule `Cc1cc(C=C2C(=O)c3ccccc3C2=O)c(C)n1-c1cccnc1`, the displacement is -15.5%.

For the molecule `COc1cccc(C2C(C(=O)Nc3ccccc3)=C(C)N=c3s/c(=C\c4ccc(O)cc4)c(=O)n32)c1` (configuration not stated), the displacement amounted to -6.7%.

As for `CCOc1ccccc1NC(=O)CN1C(=O)/C(=C\c2cc(OC)c(OC)c(OC)c2)SC1=S`, the displacement is 36.8%.

For the molecule `NC(=O)c1cccc(N=Cc2cc(Cl)cc(Cl)c2O)c1`, the displacement is 145%.

As to `CCOC(=O)C1=C(C)OC(N)=C(C#N)C1c1ccc(OC)cc1` (configuration not stated), the displacement is -10.8%.

In the case of `N#C/C(=C\c1ccc(Sc2ccccc2)o1)c1ccccc1`, the displacement is -14.9%.

In the case of `O=C(N/N=C/c1cccs1)c1sc2cc(Cl)ccc2c1Cl`, the displacement was found to be 7.2%.

`COc1ccc(CNC(=O)Cc2ccc(Br)cc2)cc1`: the displacement was 0%.

With `Cc1ccc(-c2nc(N/N=C/c3ccccc3O)c3ccccc3n2)cc1`, the displacement came to 76.2%.

For `Cc1ccc(/C=C2\SC(=Nc3ccc(O)cc3)NC2=O)cc1`, the displacement worked out at 0.1%.

Consider `Cc1cc(Cl)ccc1NC(=O)C(=O)N/N=C/c1ccccc1F`, for which the displacement is 4.5%.

As to `C=CCOc1ccccc1/C=C1\N=C(c2ccc(C)cc2)OC1=O`, the displacement turned out to be -2.1%.

In the case of `Cc1cccc(C(=O)O/N=C(\N)c2ccncc2)c1`, the displacement came to 8.5%.

For `CCOc1ccc(N2C(=O)NC(=O)/C(=C/c3cc(Br)c(OCC)c(OC)c3)C2=O)cc1`, the displacement amounted to -6.7%.

Consider `COc1cccc(OCCOc2c(Cl)cc(/C=c3\sc4nc5ccccc5n4c3=O)cc2OC)c1`, for which the displacement was determined as 92.6%.

For the molecule `C=C(C)COc1ccccc1/C=C1\N=C(c2cccs2)OC1=O`, the displacement worked out at 0.7%.

`Cc1ccc(-c2nc3ccccc3o2)cc1NC(=O)/C=C/c1cccc([N+](=O)[O-])c1`: the displacement came out at 74.2%.

On to `COc1ccccc1N1C(=O)c2cccc3c(N(C)C)ccc(c23)C1=O`, for which the displacement is 42.1%.

As for `COc1ccc(N2C(=O)NC(=O)/C(=C\c3cc(C)n(-c4ccc(N5CCOCC5)cc4)c3C)C2=O)cc1`, the displacement is 15.9%.

For `COc1ccc(OC)c(/C=c2\sc3nc4c(Br)c(C)c(C)cc4n3c2=O)c1`, the displacement was 19.8%.

In the case of `CCOC(=O)C1=C(C)N=c2s/c(=C/c3ccc(F)cc3)c(=O)n2C1c1cccc([N+](=O)[O-])c1` (configuration not stated), the displacement worked out at 7.1%.

Take `CCCCOC(=O)c1cccc(NC(=O)c2cc3ccccc3oc2=O)c1`: the displacement came out at 1.7%.

For `COc1ccccc1-c1coc2c(CN3CCN(C)CC3)c(O)ccc2c1=O`, the displacement turned out to be -1.3%.

For the molecule `O=C1C(=O)N(c2ccccc2Br)C(=O)N1c1cccc(Cl)c1`, the displacement was found to be 5.7%.

Regarding `Cc1ccc2nc(-c3ccc(NC(=O)c4ccc(S(=O)(=O)N5CCCC5)cc4)cc3)sc2c1`, the displacement is -1.5%.

In the case of `COc1cc2nnc(/C=C/C(C)=O)c(-c3ccc(C)o3)c2cc1OC`, the displacement is 48%.

As to `C[C@@H]1O[C@@H](Nc2ccc(Cl)cc2[N+](=O)[O-])[C@H](O)[C@H](O)[C@H]1O`, the displacement was 54.7%.

As to `CC(=O)NC1=NC(=O)/C(=C\c2ccc(-c3ccc(C(=O)O)cc3)o2)S1`, the displacement came to -27%.

With `COc1ccc(N2C(=O)c3cccc4c(N5CCNCC5)ccc(c34)C2=O)cc1`, the displacement came out at 37.2%.

On to `CN1C(=O)C(=Cc2ccc(-c3ccc(Cl)c(Cl)c3)o2)C(=O)N(C)C1=O`, for which the displacement is -3.8%.

For the molecule `Cc1sc2ncn(/N=C/C=C3\N(C)c4ccccc4C3(C)C)c(=O)c2c1C`, the displacement was found to be 75.7%.

For `O=C(Nc1cccc2nsnc12)c1ccc(Br)o1`, the displacement stood at 69.6%.

On to `COc1cccc(OCCCCS)c1`, for which the displacement came to 10%.

`Cc1cccc(/C=C2/SC(=S)N(Cc3ccccc3)C2=O)c1`: the displacement came to 13.4%.

For the molecule `CCCC1=NN2C(=N)/C(=C/c3ccc(OCc4ccc(F)cc4)c(OCC)c3)C(=O)N=C2S1`, the displacement came out at -6.7%.

On to `CCOc1ccc(C(=O)Nc2ccc([N+](=O)[O-])cc2)cc1Cl`, for which the displacement stood at -9.7%.

As for `COc1cc(/C=C2/SC(=S)N(CCC(=O)O)C2=O)cc(Br)c1O`, the displacement was -13.7%.

As for `COc1cc(/C=C2\SC(N)=NC2=O)cc(OC)c1`, the displacement was determined as -9.9%.

Turning to `CCOC(=O)C1=C(C)N=c2s/c(=C\c3ccc(C)cc3)c(=O)n2C1c1cccc([N+](=O)[O-])c1` (configuration not stated), the displacement turned out to be 127%.

With `Cc1ccccc1OCC(=O)Nc1ccc2c3c(cccc13)CC2`, the displacement was found to be 107%.

For the molecule `COc1cc(OC)cc(C(=O)Nc2cccc(-c3nc4ncccc4o3)c2C)c1`, the displacement was 5.6%.

Turning to `COc1ccc(-n2c(O)c(C=Nc3ccc(Cl)cc3)c(=O)[nH]c2=O)cc1`, the displacement came to 14.3%.

On to `COc1ccc(OCCOCCN2CCC(C)CC2)cc1`, for which the displacement was found to be -9.4%.

As to `Cc1cc(C)nc(SCC(=O)NN=C2CCCCCC2)n1`, the displacement was 3.9%.

For the molecule `COc1cc(/C=C2\SC(=S)N(CC(=O)O)C2=O)cc(OC)c1OC`, the displacement is -4%.

Take `CN(C)/C=C1\C(=O)N/C(=C/c2ccc(Br)cc2)C1=O`: the displacement was 7.9%.

In the case of `CCOc1cc(/C=C2\SC(=S)N(CC(=O)OC)C2=O)ccc1O`, the displacement amounted to 122%.

With `Cc1ccc([N+](=O)[O-])cc1-c1ccc(/C=C2/C(=O)NC(=O)N(c3ccccc3)C2=O)o1`, the displacement is 82.8%.

With `CCOC(=O)C1=C(O)/C(=C/c2ccc(N(C)C)cc2)SC1=Nc1ccc(F)cc1`, the displacement worked out at 142%.

In the case of `CCCCOP(=O)(OCCCC)C(Nc1ccccc1)c1ccc(OC)cc1` (configuration not stated), the displacement was found to be 52.1%.

Consider `COc1ccc(C(=O)NNC2=Nc3cccc4cccc2c34)cc1`, for which the displacement is -17.1%.

Turning to `COC(=O)c1ccc(NC(=O)CC2Nc3ccccc3NC2=O)cc1` (configuration not stated), the displacement came to 108%.

On to `O=C(NC12CC3CC(CC(C3)C1)C2)c1ccc(Cl)c(Cl)c1`, for which the displacement was 6.9%.

Consider `O=C(Nc1cccc(-c2nc3cc(Cl)ccc3o2)c1)c1ccc2c(c1)OCCO2`, for which the displacement stood at 105%.

On to `COc1ccc(/C=C2/SC(=S)NC2=O)cc1OCc1ccc([N+](=O)[O-])cc1`, for which the displacement turned out to be 76.9%.

Turning to `COc1cc2c(cc1NCc1cccc([N+](=O)[O-])c1)oc1ccccc12`, the displacement is -6.6%.

Turning to `COc1ccc(CN2CCN(Cc3ccncc3)CC2)c(OC)c1`, the displacement was -16.7%.

With `CC1=Nc2ccccc2/C1=C\c1sc(=S)n(-c2cccc(F)c2)c1O`, the displacement is -1.7%.

`COc1ccc(C2C(C(=O)c3cccs3)=C(O)C(=O)N2c2nncs2)cc1` (configuration not stated): the displacement worked out at 143%.

In the case of `CC(C)(C)NC(=O)c1cccc(C(=O)Nc2cccc(O)c2)c1`, the displacement is -3.2%.

As for `Cc1cccc(OCC(=O)NC(C)c2ccccc2)c1` (configuration not stated), the displacement was determined as -5.2%.

Regarding `COc1cc([N+](=O)[O-])ccc1-c1ccc(/C=C2\C(=O)N(c3ccc(S(N)(=O)=O)cc3)N=C2C)o1`, the displacement is 5.3%.

Consider `CCOC(=O)C1=C(O)/C(=C/c2ccc(Cl)cc2)SC1=Nc1cccc2ccccc12`, for which the displacement was -11.7%.

For `Cc1cccc(N2C(=O)c3cccc4c(N5CCCCC5)ccc(c34)C2=O)c1`, the displacement was 15.5%.

Consider `COc1ccc(C/C(N)=N/OC(=O)c2cccs2)cc1`, for which the displacement was found to be 8.1%.

For the molecule `N#CC(C#N)=Cc1ccc(-c2ccc(Cl)c(C(=O)O)c2)o1`, the displacement is 0.6%.

With `CCSc1nnc2c(n1)OC(c1ccc(OCc3ccccc3)cc1)Nc1ccccc1-2` (configuration not stated), the displacement was 120%.

Regarding `COc1cccc(N2C(=O)C(=O)/C(=C(\O)c3ccccc3)C2c2ccc([N+](=O)[O-])cc2)c1` (configuration not stated), the displacement was 4.1%.

As for `CS(=O)(=O)N(CC(=O)Nc1cccc(Br)c1)c1ccc(Oc2ccccc2)cc1`, the displacement was determined as 1.9%.

Regarding `O=C1c2cccc3c(N4CCCCC4)ccc(c23)C(=O)N1c1ccc(Cl)cn1`, the displacement came out at 25.4%.

Take `O=c1oc2cc([N+](=O)[O-])ccc2nc1/C=C(\O)c1ccc(Br)cc1`: the displacement is 18.6%.

Take `COc1ccc(Br)cc1C(=O)Nc1cc2nn(-c3ccc(C)cc3)nc2cc1C`: the displacement turned out to be -6.9%.

On to `COc1ccc(N2C(=O)/C(=C/c3ccc(-c4ccccc4[N+](=O)[O-])o3)C(=O)NC2=S)cc1`, for which the displacement was 15.9%.

As to `O=c1/c(=C/c2ccc(C(F)(F)F)cc2)sc2nc3ccccc3n12`, the displacement is 2%.

As for `CCCCN(CCCC)S(=O)(=O)c1ccc(C)cc1`, the displacement amounted to -6.8%.

For the molecule `COc1ccc(NC(=O)/C(C#N)=C/c2cn(CC(=O)Nc3ccccc3)c3ccccc23)cc1`, the displacement came to -21.4%.

As for `COC(=O)CCN1C(=O)/C(=C/c2ccc(OCc3ccc(Cl)cc3)c(OC)c2)SC1=S`, the displacement was found to be 24.7%.

For `Cc1c(NC(=O)/C=C/c2ccccc2)c(=O)n(-c2ccccc2)n1C`, the displacement was 2.7%.

Consider `Cc1ccc(-c2nc3s/c(=C\c4cn(-c5ccccc5)nc4-c4ccccc4)c(=O)n3n2)cc1`, for which the displacement came to 8.5%.

Turning to `C/C(O)=C/c1nc2ccc([N+](=O)[O-])cc2nc1/C=C(/C)O`, the displacement is 17.3%.

In the case of `O=C(Nc1nc(-c2ccc(Cl)cc2)cs1)c1ccc(S(=O)(=O)N2CCCCC2)cc1`, the displacement is -9.5%.

Take `O=c1oc2ccc(Br)cc2cc1-c1nc(-c2ccc([N+](=O)[O-])cc2)cs1`: the displacement was found to be -7.2%.

`O=[N+]([O-])c1cccc(S(=O)(=O)N2CCc3ccccc3C2)c1`: the displacement worked out at 0%.

Consider `COc1ccc(C2=N/C(=C/c3ccccc3F)C(=O)N2c2ccccc2)cc1`, for which the displacement was 125%.

For the molecule `COc1cc(/C=c2\sc3nc4ccccc4n3c2=O)cc(Br)c1OCc1ccccc1F`, the displacement was 13.9%.

Turning to `C=CCNCCCCOc1ccc(Br)cc1`, the displacement is 8.5%.

As for `CCOc1ccc(S(=O)(=O)NCc2ccccc2Cl)c2ccccc12`, the displacement came to 3.4%.

For the molecule `CC(/C=C1\SC(N2CCN(C3=NC(=O)/C(=C\C(C)=C\c4ccccc4)S3)CC2)=NC1=O)=C\c1ccccc1`, the displacement came to -9%.

Take `COc1ccc(N=C2NC(=O)/C(=C/c3ccc(N(C)C)cc3)S2)cc1`: the displacement is 84.9%.

As for `CN1C(=O)/C(=C\c2cn(CCOc3ccc(Br)cc3)c3ccccc23)SC1=S`, the displacement stood at 3.5%.

`CC(C)CN1C(=O)/C(=C/c2cn(-c3ccccc3)nc2-c2cccs2)SC1=S`: the displacement came to 34.6%.

Consider `CN1C(=O)NC(=O)/C(=C/c2ccc(-c3ccc([N+](=O)[O-])cc3Cl)o2)C1=O`, for which the displacement is 93.6%.

On to `N#C/C(=N/Nc1cccc(C(F)(F)F)c1)c1nc(-c2ccccc2)cs1`, for which the displacement is -4.4%.

As for `COC(=O)c1c(NC(=O)c2ccco2)sc2c1CCC(C)C2` (configuration not stated), the displacement is 0.1%.

Turning to `O=C(c1ccc(Cl)cc1)N1CCC(Cc2ccccc2)CC1`, the displacement was 16.4%.

Take `Cc1cccc(-n2c(C)cc(/C=C3/NC(=S)NC3=O)c2C)c1`: the displacement is -38.6%.

As for `O=C(CSc1nc(-c2ccccc2)c(-c2ccccc2)o1)Nc1ccccc1`, the displacement stood at -4.2%.

Take `Cc1ccc(N2C(=O)/C(=C/c3ccc(Oc4ccc([N+](=O)[O-])cn4)cc3)C(=O)NC2=S)c(C)c1`: the displacement is 7.3%.

As for `Cc1cc(=O)oc2cc(OCc3ccc(F)cc3)c(Cl)cc12`, the displacement worked out at 16.8%.
